This is an account of results in PubChem BioAssay AID2650 (Broad Institute, 2010).

SMILES strings stand for the structures. Out of some 320,000 compounds screened, about 320 (0.1%) were called active.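 How the source made its calls: active means more than half of replicates show inhibition above 20%; inconclusive means some but at most half of replicates above 20% inhibition; inactive means no replicate shows inhibition above 20%.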 For the sample, actives were picked, then their nearest neighbours and some compounds at random. Non-standard residues stand in square brackets, D forms with d. Residues, ends and D or L forms follow the SMILES beside them. ξ: configuration not given here. ξM = CSCCC(N)C(=O)O

Glycogen synthase kinase-3 alpha (Homo sapiens), sequence (P49840 whole entry, looked up): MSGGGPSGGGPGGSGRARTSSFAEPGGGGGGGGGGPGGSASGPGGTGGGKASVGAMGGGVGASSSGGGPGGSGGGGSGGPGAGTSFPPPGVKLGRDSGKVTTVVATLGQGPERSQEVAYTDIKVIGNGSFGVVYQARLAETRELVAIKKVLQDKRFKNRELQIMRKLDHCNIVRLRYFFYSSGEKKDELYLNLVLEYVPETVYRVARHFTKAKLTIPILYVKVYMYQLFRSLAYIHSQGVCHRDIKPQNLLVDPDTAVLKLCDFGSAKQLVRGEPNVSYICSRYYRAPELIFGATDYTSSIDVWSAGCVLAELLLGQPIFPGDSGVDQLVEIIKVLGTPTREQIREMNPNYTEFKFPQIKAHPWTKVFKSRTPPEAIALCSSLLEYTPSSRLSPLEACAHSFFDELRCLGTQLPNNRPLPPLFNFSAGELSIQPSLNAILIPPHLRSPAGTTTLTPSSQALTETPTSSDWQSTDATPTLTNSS

This experiment addresses Glycogen synthase kinase-3 alpha (Homo sapiens) (UniProt P49840). As to the kind of experiment: blockers of GSK3A enzyme activity – biochemical, luminescence, cell-free homogeneous, HTS, primary screen (AID 2650).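 Further: GST-tagged GSK-3 alpha with peptide substrate and 25 µM ATP; 0% = DMSO neutral wells and 100% = GW8510 positive control wells.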 Conditions: GSK-3 alpha kinase, ADP-Glo luminescence, 60 min; at 10 µM; stronger effect = higher value. In general terms: ADP-Glo turns the ADP formed in a reaction into a luminescent signal.
`Cn1c(SCC(=O)Nc2nccs2)nnc1-c1cccnc1`: the inhibition is 2.04% (inactive). Next, `c1ccc(-n2nc3ccccc3n2)cc1`: -1.52% (inactive); `CC1CC1C(=O)OCC(=O)Nc1cccc(F)c1` (stereo not drawn): -2.53% (inactive). The result for `COCCNC(=S)N(CCc1c(C)[nH]c2ccc(C)cc12)Cc1cccnc1` reads -0.86% (inactive); that for `CSc1nccc(NC(=O)c2ccc(C(C)(C)C)cc2)n1`, 0.764% (inactive); that for `Cc1ccc(N(Cc2ccccc2O)C(=O)c2ccccc2F)cc1`, 0.374% (inactive). Next, `Nc1nonc1-n1nnc(C(=O)N/N=C\c2ccncc2)c1CN1CCCCC1`: 107% (active).

For the molecule `O=C(CN1CCC(O)(c2cccc(C(F)(F)F)c2)CC1)NCCc1ccccc1`, the inhibition is -1.83% (inactive). For the molecule `O=C(CN(C(=O)c1csnn1)c1cccc(F)c1)NCc1ccc(F)cc1`, the inhibition is 0.738% (inactive). In the case of `Cc1ccccc1C(=O)N1CCC(C(=O)Oc2ccc(C#N)cc2)CC1`, the inhibition is 3.01% (inactive). Next, `COc1cc(/C=N\Nc2ccc([N+](=O)[O-])cn2)ccc1OCC(=O)O`: 71.1% (active); `Cc1c(C(=O)Nc2cccc(S(=O)(=O)N3CCOCC3)c2)oc2ccccc12`: -2.02% (inactive). The result for `C/C(=N\NC(=O)Cc1ccccc1[N+](=O)[O-])c1cccnc1` reads -3.03% (inactive); that for `CC(C)(C)NS(=O)(=O)NC(=O)C1=C(N2CCCC2)COC1=O`, -2.51% (inactive); that for `Cc1cc2cc3c(cc2nc1SCC(=O)Nc1c(C)cccc1C)CCC3`, -3.92% (inactive).

For the molecule `O=c1cc(C(F)(F)F)[nH]c(=O)n1C1CCCCC1`, the inhibition was -7.78% (inactive). Next, `Oc1ccc(-c2nncn2-c2ccccc2)cc1`: 53.7% (active); `CCCCN(CC)CCNC(=O)c1[nH]c(C)c(C(C)=O)c1C`: 1.47% (inactive). Consider `Cc1ccc2c(c1)N(CC(=O)NCCc1ccc(Cl)cc1)C(=O)c1cccnc1O2`, for which the inhibition is -2.75% (inactive). Take `O=C(c1ccc(CS(=O)(=O)c2ccccc2)o1)N1CCN(c2ccccc2)CC1`: the inhibition was -1.56% (inactive). Next, `Brc1ccccc1CN1CCC(Cc2ccccc2)CC1`: -0.57% (inactive); `CC(=O)Nc1ccc(NC(=O)CC2CCCC2)cc1`: 0.623% (inactive). `O=C(Nc1cccc(Cl)c1N1CCOCC1)c1ccc2c(c1)OCCO2`: the inhibition was 3.78% (inactive). The result for `CCc1nc(SCC(=O)Nc2ccccc2OC)n[nH]1` reads 0.384% (inactive); that for `CS(=O)(=O)N(CC(=O)Nc1ccc(Cl)c(Cl)c1)C1CCCCC1`, -0.751% (inactive). Turning to `O=C(c1ccc(N2CCOCC2)c([N+](=O)[O-])c1)N1CCN(c2ccccc2F)CC1`, the inhibition is -2.69% (inactive). The result for `COc1ccccc1NC(=O)CCSc1nnc(-c2ccc(O)cc2)o1` reads 61% (active); that for `CN(C)C(=O)CCC(=O)N1CCCCC1C(=O)Nc1ccc(Oc2ccccc2F)cc1` (stereo not drawn), -0.0266% (inactive). The result for `CC(C)NC(=O)NNc1c(Cl)cncc1Cl` reads 2.22% (inactive); that for `O=C(O)C1=CCCN(CCON=C(c2ccccc2)c2ccccc2)C1`, -1.9% (inactive); that for `COCCCn1c(Cc2csc(Nc3cccc(Cl)c3)n2)nnc1SCC(=O)OC1CCCCC1`, 1.8% (inactive).

As to `Cc1cc(C)nc(SC2CCCCC2NS(=O)(=O)c2ccc(Cl)cc2)n1` (stereo not drawn), the inhibition was -2.34% (inactive).

Consider `CCN(CC)CCOC(=O)c1ccc(NC(=O)CNC(=O)c2ccccc2)cc1`, for which the inhibition was -1.2% (inactive). Next, `Cc1ccccc1-c1cc(C(=O)NCc2cccs2)n(CC2CC(c3cccnc3)=NO2)n1` (stereo not drawn): 8.15% (inactive); `CC(C(=O)N1CCOCC1)N1c2cccc3cccc(c23)S1(=O)=O` (stereo not drawn): 3.12% (inactive).

Regarding `CC(=O)c1cnc(SCC(=O)O)nc1C`, the inhibition was -1.4% (inactive). The result for `O=C(NCc1cccs1)c1ccc(CS(=O)Cc2ccccc2Cl)o1` (stereo not drawn) reads 2.9% (inactive); that for `Cc1noc(COc2ccccc2OCc2onc(C)c2Cl)c1Cl`, -1.26% (inactive); that for `COC(=O)C(C)Oc1ccc2c(c1)O/C(=C\c1cccc(Br)c1)C2=O` (stereo not drawn), -0.218% (inactive). Next, `CCn1cc(S(=O)(=O)c2cccc(C)c2)c(=O)c2cc(F)c(N3CCN(C)CC3)cc21`: -1.82% (inactive). The result for `CC(C)C[C@@H](COc1ccccc1)N1CCN(CC(C)C)CCC1=O` reads -0.599% (inactive); that for `C=C(C)CNC(=S)Nc1ccc(S(=O)(=O)Nc2cnc3ccccc3n2)cc1`, -0.344% (inactive). As to `C=CCC[C@H](Cc1ccc(F)cc1)C(=O)OC[C@@H](NC(=O)[C@@H](CC=C)CC(=O)N[C@H](CO)Cc1ccccc1)C(C)(C)C`, the inhibition was -1.79% (inactive).

Consider `N#CCc1c(C#N)c(N)nc(N2CCCC2)c1C#N`, for which the inhibition was 5.31% (inactive). Next, `COCCNc1nc(N)c([N+](=O)[O-])c(NCCO)n1`: 53.1% (active); `CC(C)(C)OC(=O)C[C@@H]1C/C=C\C[C@H](CC(=O)N[C@@H](CO)Cc2ccccc2)C(=O)N[C@H](Cc2ccccc2)COC1=O`: 0.493% (inactive); `COc1ccc(/C=C/C(=O)OCC(=O)NC2CCCCCC2)cc1OC`: -0.779% (inactive).

For the molecule `COc1ccccc1-c1nnc2n1N=C(c1ccc(OC(F)F)c(OCC3CC3)c1)CS2`, the inhibition is -2.55% (inactive).

For the molecule `CC(C)CCNC(=O)c1ccc2c(Cl)c3c(nc2c1)CCC3`, the inhibition was 1.16% (inactive). The result for `N#Cc1c(N2CCCCC2)nc(N)c2c(N)nc(SCC(=O)O)cc12` reads 71.9% (active). The result for `Cc1ccc(C(=O)N/N=C\c2cc(Br)c(Br)o2)cn1` reads 2.23% (inactive); that for `COc1ccc(CCNS(=O)(=O)c2cn(C)nc2C)cc1`, 2.55% (inactive). The result for `Cc1ccc(CNCc2ccc3c(c2)OCO3)c(C)c1` reads -0.957% (inactive).

As to `O=C(OCC(=O)N1CCOCC1)c1ccc(N2CCOCC2)c([N+](=O)[O-])c1`, the inhibition was 1.5% (inactive). Next, `CCOC(=O)CN(C(=O)COc1nc(-c2ccccc2)cc(C)c1C#N)c1ccc(F)cc1`: 0.174% (inactive).

As to `N#Cc1c(-c2ccccc2)cc(-c2ccccc2)nc1SCC(=O)O`, the inhibition was -8.49% (inactive). Next, `CCOC(=O)CCCCCC(=O)Nc1ccc2c(c1)CC(=O)N([C@@H](C)CO)C[C@H](C)[C@@H](CN(C)Cc1ccccc1)O2`: -2.38% (inactive); `CC(C)c1ccc(/C=C2\NC(=O)NC2=O)cc1`: 24.7% (inactive); `O=C(OCC(=O)N(CCc1ccccc1)Cc1ccccc1)c1ccccc1[N+](=O)[O-]`: 0.711% (inactive). Next, `CCOc1ccc(S(=O)(=O)NCCC(=O)NCC(C)(C)N2CCOCC2)cc1`: -4.12% (inactive); `CC(C)c1nc(SCC(=O)NC(=O)NC(C)(C)C)n[nH]1`: -2.13% (inactive); `O=C(Nc1ccc(Cl)c(Cl)c1)N1CC=C(c2ccccc2)CC1`: -0.494% (inactive). Consider `CCN1CCN(c2c(Cl)cccc2NC(=O)c2ccc(Br)o2)CC1`, for which the inhibition is 84.2% (active). Next, `Cn1c(-c2ccc(F)cc2)cc2onc(-c3ccccc3Cl)c2c1=O`: -1.73% (inactive); `COc1ccccc1NC(=O)CSc1nnc(CNC(=O)c2ccccc2F)o1`: -1.79% (inactive); `CCCCN(CCCC)CCC(O)c1cc2c(Cl)cc(Cl)cc2c2cc(C(F)(F)F)ccc12` (stereo not drawn): -3.02% (inactive). Next, `CCCc1nc2oc3c(=O)[nH]cnc3c2c2c1COC(C)(C)C2`: 3.6% (inactive). Next, `CC(C)n1cnc2c(Nc3cccc(Cl)c3)nc(N(CCO)CCCO)nc21`: 9.71% (inactive); `Cc1ccc(NC(=O)C2CCC(C(C)(C)C)CC2)cc1S(=O)(=O)N1CCOCC1` (stereo not drawn): -0.864% (inactive).

Regarding `COc1ccccc1CNC(=O)Cn1c(=O)oc2cc(Cl)ccc21`, the inhibition was -2.27% (inactive).

With `C=CCNC(=O)C1CC=CCC1C(=O)O` (stereo not drawn), the inhibition was 3.88% (inactive). As for `COc1ccc(Cc2n[nH]c(=S)n2NC(=O)Nc2ccc(C)cc2)cc1`, the inhibition is -4.11% (inactive). The result for `Cc1ccc(C)c(NC(=O)COC(=O)c2nn(C)c(=O)c3ccccc23)c1` reads -0.308% (inactive); that for `CCOc1ccc(CN2CCN(Cc3ccc(C)o3)CC2CCO)cc1` (stereo not drawn), -3.68% (inactive); that for `CN(C)Cc1c(O)ccc2c(=O)c(-c3ccccc3Cl)coc12`, 0.391% (inactive). Next, `CCn1c(Cc2ccc(OC)cc2)nnc1SCC(=O)Nc1ccc(N2CCOCC2)cc1`: -0.587% (inactive); `Cc1ccc(S(=O)(=O)NCC2CCC(C(=O)N3CCOCC3)CC2)cc1` (stereo not drawn): -1.46% (inactive); `O=C(CSc1nc2nccnc2c(=O)n1Cc1cccs1)Nc1ccccc1F`: 1.43% (inactive). Next, `CC1(C)Cc2nc3sc4c(SCC(=O)NC(c5ccccc5)c5ccccc5)ncnc4c3cc2CO1`: 19.1% (inactive).

In the case of `CCCc1cc(=O)[nH]c(SCC(=O)Nc2ccc(S(=O)(=O)N3CCCC3)cc2)n1`, the inhibition is -3.71% (inactive). The result for `OCCC1CN(Cc2cccc(OC3CCCC3)c2)CCN1Cc1ccsc1` (stereo not drawn) reads -2.02% (inactive). Consider `Cc1cc(C)n(Cc2cnc(N3CCOCC3)s2)n1`, for which the inhibition was -2.61% (inactive).

In the case of `CC(=O)N1CCc2cc(S(=O)(=O)NC3CCCCC3)ccc21`, the inhibition is 1.13% (inactive). For the molecule `Cc1ccc(C)c(CN2CCC(CNC(=O)Nc3ccc(C)c(F)c3)CC2)c1`, the inhibition is -0.807% (inactive). The result for `Cc1cccn2c(=O)nc(SCC(=O)NCc3ccccc3Cl)nc12` reads -2.07% (inactive); that for `CC1CCCCC12NC(=O)N(CC(=O)OCC(=O)NCc1ccc(F)cc1)C2=O` (stereo not drawn), -2.66% (inactive); that for `c1ccc2c(NCC3CCCO3)nc(-c3ccncc3)nc2c1` (stereo not drawn), 4.61% (inactive). As for `COC(=O)CNC(=O)C(CCSC)NC(C)=O` (stereo not drawn) (Ac-[ξM]-Gly-OMe), the inhibition was -4.49% (inactive).

For orientation: inhibition means the change of the read-out against control, counted positive when it falls.
